According to PubChem BioAssay AID720597 (Broad Institute, 2013):
Measured potencies and affinities stand elsewhere. Unmarked numbers belong to inactive results.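 Rule for the calls: active = fitted half-maximal dose no more than twice the top valid tested dose, for compounds that lower signal; inconclusive = fit invalid, or curve flat with activity between -70 and -30; inactive = potency past limit, curve flat within ±30, or signal increasing.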

target: NAD-dependent protein deacylase sirtuin-5, mitochondrial (Homo sapiens) (UniProt Q9NXA8); assay: SIRT5 deacylase inhibitors, dose response, biochemical, fluorescence imaging, cherry-pick, set 6 (AID 720597); settings: Purified SirT5, succinyl-peptide-AMC/trypsin fluorescence; series mostly up to 15 µM; activity change, negative = inhibition: at the top concentration;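 note: lower AMC signal can also come from blocking the trypsin step; 0% = median of neutral control wells and -100% = median of positive control wells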
Sequence (Q9NXA8 whole entry, looked up): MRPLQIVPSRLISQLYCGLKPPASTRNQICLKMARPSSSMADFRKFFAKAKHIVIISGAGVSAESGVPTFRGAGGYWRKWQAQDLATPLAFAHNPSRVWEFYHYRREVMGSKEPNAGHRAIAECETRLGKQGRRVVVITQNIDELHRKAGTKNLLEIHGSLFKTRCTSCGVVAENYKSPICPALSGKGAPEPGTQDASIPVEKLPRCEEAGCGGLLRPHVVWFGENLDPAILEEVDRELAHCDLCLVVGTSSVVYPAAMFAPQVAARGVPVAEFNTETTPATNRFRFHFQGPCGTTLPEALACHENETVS

Row | SMILES | activity change, negative = inhibition
1 | O=C(NCC[C@H]1CC[C@@H](NS(=O)(=O)c2cccc(F)c2)[C@@H](CO)O1)C1CCOCC1 | 6.94%
2 | Cc1ccc(S(=O)(=O)N(C)C[C@H]2OCCCC[C@@H](C)Oc3ccc(NS(=O)(=O)c4ccccc4)cc3C(=O)N([C@@H](C)CO)C[C@H]2C)cc1 | -23.3%
3 | COc1ccc(-c2ccc([C@@H]3[C@H]4CN(C(=O)Cc5ccccn5)CC(=O)N4[C@H]3CO)cc2)cc1 | -14.6%
4 | C[C@@H]1CN([C@@H](C)CO)S(=O)(=O)c2ccc(C#CC3CC3)cc2O[C@@H]1CN(C)Cc1ccccc1F | 7.53%
5 | O=C(c1cccnc1)N1CCCCN2[C@H](CO)[C@@H](c3ccc(C#Cc4ccccn4)cc3)[C@@H]2C1 | -14.5%
6 | CC(C)CC#Cc1ccc2c(c1)O[C@H](CN(C)C(=O)NC1CCCC1)[C@@H](C)CN([C@@H](C)CO)S2(=O)=O | -31.7%
7 | COc1ccc(S(=O)(=O)Nc2ccc3c(c2)CC(=O)N([C@@H](C)CO)C[C@@H](C)[C@H](CN(C)Cc2ccc(C(F)(F)F)cc2)O3)cc1 | 8.76%
8 | C[C@@H](O)C#Cc1ccc2c(c1)O[C@H](CN(C)Cc1ccc(-c3ccccc3)cc1)[C@@H](C)CN([C@@H](C)CO)S2(=O)=O | -24.7%
9 | C[C@@H]1CN([C@@H](C)CO)C(=O)c2cccc(NC(=O)c3ccncc3)c2O[C@H]1CN(C)S(C)(=O)=O | 21.9%
10 | C[C@H](NC(=O)C[C@@H]1CC[C@H]2[C@@H](COC[C@@H](O)CN2C(=O)Nc2cccc(F)c2)O1)c1ccccc1 | -27.1%
11 | COc1ccc(S(=O)(=O)N(C)C[C@@H]2Oc3cc(C#CC4CCCC4)ccc3S(=O)(=O)N([C@H](C)CO)C[C@H]2C)cc1 | -14.8%
12 | O=C(NCC1CCCCC1)[C@H]1[C@H](CO)[C@H]2Cn3c(cccc3=O)[C@@H]1N2CCc1ccccc1 | -24.3%
13 | CCOc1ccc(C)cc1S(=O)(=O)n1ccnc1C | -12.4%
14 | Cn1cnc(CCNC(=O)C[C@@H]2CC[C@@H]3[C@H](COC[C@@H](O)CN3C(=O)Nc3ccc(Cl)cc3)O2)c1 | 2.98%
15 | O=C(c1ccc(F)cc1)N1CC(=O)N2[C@H](C1)[C@H](c1ccc(C#CCC3CCCC3)cc1)[C@@H]2CO | -22.1%
16 | C[C@H]1CN([C@@H](C)CO)C(=O)Cc2cc(NC(=O)Nc3ccc(F)cc3)ccc2O[C@H]1CN(C)C | -2.82% [at 16 µM]
17 | CN(C)C(=O)c1cccc(-c2ccc([C@H]3[C@H]4CN(S(C)(=O)=O)CCCCN4[C@H]3CO)cc2)c1 | -11.1%
18 | Cc1cc(C)cc(NC(=O)C2CC(=O)n3ncnc3N2)c1 (centres undefined) | -3.96% [at 18 µM]
19 | COc1ccc(C#Cc2ccc([C@@H]3[C@H](CO)N4C(=O)CN(C(=O)c5cccnc5)C[C@@H]34)cc2)cc1 | -0.496%
20 | COc1ccc(S(=O)(=O)N(C)C[C@@H]2OCCCC[C@H](C)Oc3ccc(NS(=O)(=O)c4cccs4)cc3C(=O)N([C@@H](C)CO)C[C@H]2C)cc1 | -24.6%

Row | SMILES | activity change, negative = inhibition
21 | CC(C)NC(=O)N[C@H]1CC[C@H](CCNC(=O)C2CCCC2)O[C@@H]1CO | 3.67%
22 | C[C@H](O)C#Cc1ccc2c(c1)O[C@H](CN(C)Cc1ccc(-c3ccccc3)cc1)[C@@H](C)CN([C@H](C)CO)S2(=O)=O | -21.9% [at 7.5 µM]
23 | C[C@H]1CN([C@@H](C)CO)C(=O)c2cc(C#CCN(C)C)cnc2O[C@H]1CN(C)Cc1ccncc1 | -5.33%
24 | COc1ccccc1-c1ccc2c(c1)O[C@H](CN(C)S(=O)(=O)c1ccc(F)cc1)[C@H](C)CN([C@H](C)CO)S2(=O)=O | -19.5%
25 | Cc1ccc(-c2ccc3c(c2)O[C@@H](CN(C)Cc2ccccn2)[C@H](C)CN([C@@H](C)CO)S3(=O)=O)cc1 | -10.8%
26 | C[C@H](CO)N1C[C@H](C)[C@@H](CN(C)Cc2ccc(Cl)c(Cl)c2)Oc2c(NC(=O)c3ccc(-c4nccs4)cc3)cccc2C1=O | -6.33% [at 3.8 µM]
27 | COc1ccc(S(=O)(=O)N(C)C[C@@H]2Oc3c(NS(C)(=O)=O)cccc3C(=O)N([C@@H](C)CO)C[C@H]2C)cc1 | 1.21% [at 12 µM]
28 | CC(=O)N(C)C[C@@H]1Oc2ncc(-c3ccccc3C)cc2C(=O)N([C@H](C)CO)C[C@H]1C | -1.22%
29 | COc1ccc(NC(=O)N(C)C[C@H]2Oc3cc(C#CCC(C)C)ccc3S(=O)(=O)N([C@@H](C)CO)C[C@@H]2C)cc1 | 29%
30 | C[C@@H]1CN([C@@H](C)CO)C(=O)c2cc(NC(=O)C3CC3)ccc2O[C@@H]1CN(C)S(=O)(=O)c1cn(C)cn1 | 0.617%
31 | COc1cccc(-c2ccc3c(c2)[C@@H]2[C@@H](CCN2C(=O)c2ccccc2F)[C@H](CO)N3C)c1 | -1.31%
32 | Cc1noc(C)c1S(=O)(=O)Nc1ccc2c(c1)C(=O)N([C@@H](C)CO)C[C@H](C)[C@@H](CN(C)Cc1ccc(C(F)(F)F)cc1)OCCCC[C@@H](C)O2 | -32.6% [at 16 µM]
33 | O=C(CC1CC1)N1CC2(C1)[C@@H](c1ccccc1)[C@@H](CO)N2Cc1cccc(F)c1 | -9.95%
34 | O=C(CCN1CCCCC1)N[C@@H]1CC[C@H](CC(=O)N2CCC(Cc3ccccc3)CC2)O[C@H]1CO | -2.36%
35 | COc1ccc(NC(=O)Nc2ccc3c(c2)C(=O)N([C@@H](C)CO)C[C@@H](C)[C@H](CN(C)C(=O)Nc2cccc4ccccc24)OCCCC[C@H](C)O3)cc1 | -3.45%
36 | COc1ccc(S(=O)(=O)N(C)C[C@@H]2OCCCC[C@H](C)Oc3ccc(NS(=O)(=O)c4ccc(C)cc4)cc3C(=O)N([C@H](C)CO)C[C@@H]2C)cc1 | -0.742%
37 | O=C(C[C@@H]1C[C@@H]2c3cc(NC(=O)NC4CCCCC4)ccc3O[C@@H]2[C@H](CO)O1)NCCc1ccccc1 | 29.7%
38 | O=C(CN1CCOCC1)N1CCCCN2[C@H](C1)[C@H](c1ccc(-c3ccccc3F)cc1)[C@@H]2CO | 24.7%
39 | CNC[C@@H]1Oc2ccc(NC(=O)Nc3ccc(F)cc3)cc2CC(=O)N([C@H](C)CO)C[C@@H]1C | 9.57%
